Laboratory results reported in ChEMBL document CHEMBL2218924, “A broad activity screen in support of a chemogenomic map for kinase signalling research and drug discovery” (Biochem J, 2013).

These compounds were tested against Fibroblast growth factor receptor 3 (Homo sapiens) (UniProt P22607). Details: at 1 µM.
Chain of Fibroblast growth factor receptor 3 (Homo sapiens) (P22607 23-806 limits assumed): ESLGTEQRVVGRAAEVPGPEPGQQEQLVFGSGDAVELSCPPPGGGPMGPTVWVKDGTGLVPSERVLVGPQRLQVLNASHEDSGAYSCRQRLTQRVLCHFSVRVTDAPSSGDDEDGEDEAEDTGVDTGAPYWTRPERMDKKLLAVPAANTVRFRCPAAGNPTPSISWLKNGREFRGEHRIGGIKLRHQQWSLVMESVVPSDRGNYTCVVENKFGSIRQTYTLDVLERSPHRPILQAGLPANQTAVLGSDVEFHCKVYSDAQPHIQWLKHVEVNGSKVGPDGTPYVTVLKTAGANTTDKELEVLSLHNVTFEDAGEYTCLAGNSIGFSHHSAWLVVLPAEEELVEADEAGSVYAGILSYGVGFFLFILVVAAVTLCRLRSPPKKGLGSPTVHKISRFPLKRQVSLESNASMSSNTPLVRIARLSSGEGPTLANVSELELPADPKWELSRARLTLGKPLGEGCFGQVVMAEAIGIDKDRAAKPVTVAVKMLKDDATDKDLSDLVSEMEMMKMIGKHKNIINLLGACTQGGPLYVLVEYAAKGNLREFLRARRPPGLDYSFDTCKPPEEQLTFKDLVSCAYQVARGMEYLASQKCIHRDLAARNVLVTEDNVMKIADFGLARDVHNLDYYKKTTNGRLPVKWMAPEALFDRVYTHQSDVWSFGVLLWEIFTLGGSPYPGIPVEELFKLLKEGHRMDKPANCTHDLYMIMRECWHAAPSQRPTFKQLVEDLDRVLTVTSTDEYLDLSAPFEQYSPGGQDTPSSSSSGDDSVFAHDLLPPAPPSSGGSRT

Row | SMILES | residual activity [%]
1 | O=c1cc(N2CCOCC2)oc2c(-c3ccccc3)cccc12 | 101
2 | O=c1c(-c2ccc(F)cc2)c(-c2ccncc2)[nH]n1-c1ccc(Cl)cc1 | 123
3 | O=C(O)/C=C/c1cc(Br)c(Br)c(Br)c1Br | 103
4 | COc1ccc(-c2cnc3c(-c4ccsc4)cnn3c2)cc1 | 93
5 | COc1cc2c(cc1OC)-c1n[nH]c(Nc3cccc(F)c3)c1C2 | 111
6 | COc1ccc2c(c1)c(C1=C(c3c[nH]c4ccccc34)C(=O)NC1=O)cn2CCCN(C)C | 63
7 | COc1ccc(CNC(=O)Nc2ncc([N+](=O)[O-])s2)cc1 | 112
8 | Nc1ncnc2[nH]nc(Nc3ccc(F)cc3)c12 | 113
9 | O=C1Cc2c([nH]c3ccc([N+](=O)[O-])cc23)-c2ccccc2N1 | 125
10 | Nc1nc(Nc2ccc(S(N)(=O)=O)cc2)nn1C(=O)c1c(F)cccc1F | 29
11 | COc1cc2ncnc(Nc3cccc(Cl)c3)c2cc1OC | 104
12 | CC(C)[C@H](CO)Nc1nc(Nc2cc(N)cc(Cl)c2)c2ncn(C(C)C)c2n1 | 92
